Source: PubChem BioAssay (Tox21)
Unmarked numbers belong to inactive results. Activity calls are given as the source filed them. Calls follow the shape of the dose curve; as a rule, active = well fitted curve in the direction sought with a large enough effect in the repeat runs; inconclusive = weak or mixed curves; inactive = flat fitted curve, though single readings scatter.

assay: qHTS assay to test for compound auto fluorescence at 460 nm (blue) in HepG2 cell free culture (AID 720685); settings: Cell-free culture medium, blue autofluorescence 405/460 nm; series mostly up to 91.3 µM; fluorescence, % of fluorescent control: at the top concentration
Method in brief: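 Compound (23 nL) or DMSO pinned into cell-free MEM with 10% FBS; blue fluorescence read at 405/460 nm excitation/emission, expressed as auto-fluorescence equivalency to triamterene.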
% is scaled to controls: 0 for no effect and ±100 for the full control effect; potency is read from the fitted curve at half-maximal effect; tags tell the direction and shape of the fitted curve or compound fluorescence and quenching.

| Compound | fluorescence, % of fluorescent control | Potency |
| --- | --- | --- |
| CC1CCc2cc(F)cc3c(=O)c(C(=O)O)cn1c23 (centres undefined) | 0.0186% [at 46 µM] |  |
| CC1=CCC(C(C)C)C=C1 (centres undefined) | -0.0528% |  |
| CC(=O)c1ccc2c(c1)[C@H](NC(=O)c1ccc(F)cc1)[C@@H](O)C(C)(C)O2 | -0.241% |  |
| CC(C)c1ccccc1C(C)C | 0.0924% |  |
| CCOc1cc(OCC)c(C(=O)CCC(=O)O)cc1OCC | -0.12% [at 46 µM] |  |
| CC(C)CCCC(C)CCO (centres undefined) | -0.166% |  |
| CC(C)(C)C1CCCCC1O (centres undefined) | 0.0199% |  |
| CCC(=O)OC(C)(C)C1CC=C(C)CC1 (centres undefined) | 0.0221% |  |
| CCCOc1ccc2nc(NC(=O)OC)[nH]c2c1 | -0.0092% [at 46 µM] |  |
| COCCOCCOCCOCCOC | 0.0481% |  |
| CC(=O)Nc1ccc(/C=N/NC(N)=S)cc1 |  | inactive |
| COc1ccc(C(C)=O)cc1 | -0.173% [at 95.7 µM] |  |
| N=C(N=C(N)N)N1CCOCC1 | 0.021% [at 18.6 µM] |  |
| CCCCCCCCCO | -0.0195% |  |
| CC[C@H](C)[C@H](N)C(=O)O | -0.0345% [at 46 µM] |  |
| Cc1cc(NC(=O)C(=O)O)cc(C)c1Oc1ccc(O)c2c1CCC2 | 0.0481% |  |
| O=C(C(=O)c1ccc(Br)cc1)c1ccc(Br)cc1 | -0.0311% [at 18.6 µM] |  |
| CC(C)=CCCC(C)CC=O (centres undefined) | 0.134% |  |
| O=C=NC1CCC(CC2CCC(N=C=O)CC2)CC1 (centres undefined) | 0.0211% |  |
| CC(C)c1cccc(C(C)C)c1NC(=O)NS(=O)(=O)c1cc(C(C)(C)O)co1 | -0.105% |  |
| Nc1nc(N)c2nc(CNc3ccc(C(=O)N[C@@H](CCC(=O)O)C(=O)O)cc3)cnc2n1 |  | 35.5 µM [fluorescent] (active) |
| CCCCCc1ccc(N)cc1 | -0.0337% |  |
| N#Cc1c(F)cccc1F | -0.0539% |  |
| CC[C@H](C)[C@@H](C(=O)O)n1sc2ccccc2c1=O | 0.0209% |  |
